Laboratory results published in PubChem BioAssay (NCATS).
Calls of active or inactive are those of the source. Calls come from the whole dose curve; as a rule, active = well fitted activation curve with a large enough effect; inconclusive = small, poorly fitted or top-dose-only effect; inactive = no such curve, though single readings can be large or run the other way.

What follows are molecules tested against Cytochrome P450 3A4 (Homo sapiens) (UniProt P08684) (assay: qHTS Assay for Activators of Cytochrome P450 3A4 (AID 885; note: nearly all actives have a fitted effect of over 65% in size)). Conditions: recombinant CYP3A4, Luciferin-PPXE luminescence, 60 min; series mostly up to 57.1 µM; activity change, positive = activation: at the top concentration.
Sequence of Cytochrome P450 3A4 (Homo sapiens) (P08684 whole entry, looked up): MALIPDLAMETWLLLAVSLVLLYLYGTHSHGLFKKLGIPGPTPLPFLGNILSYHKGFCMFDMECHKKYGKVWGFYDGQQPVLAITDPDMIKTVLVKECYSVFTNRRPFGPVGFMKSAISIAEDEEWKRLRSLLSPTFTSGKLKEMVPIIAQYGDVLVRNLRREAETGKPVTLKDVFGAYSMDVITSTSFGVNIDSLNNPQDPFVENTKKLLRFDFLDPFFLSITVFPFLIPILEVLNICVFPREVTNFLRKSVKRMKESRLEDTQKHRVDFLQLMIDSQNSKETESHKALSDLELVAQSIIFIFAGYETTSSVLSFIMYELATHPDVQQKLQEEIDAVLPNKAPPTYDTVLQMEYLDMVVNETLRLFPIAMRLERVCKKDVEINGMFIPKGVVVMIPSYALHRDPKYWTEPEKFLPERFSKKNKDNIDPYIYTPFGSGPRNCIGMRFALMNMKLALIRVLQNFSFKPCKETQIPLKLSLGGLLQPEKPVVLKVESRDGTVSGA
How it was run: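 Signal was normalized against complete inhibition by 57 uM ketoconazole. The reaction used 20nM CYP3A4 with 25uM Luciferin-PPXE, 10-min compound preincubation and a 60-min NADPH-supported step at RT.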

Activity change, positive = activation, inactive:
CCC/C=C(\CCC)C(NC(=O)c1ccc(C(F)(F)F)cc1)c1ccc(C(F)(F)F)cc1 (stereo not given) -53.3%
CCCC/C=C/C(NC(=O)c1cccs1)c1ccccc1 (stereo not given) -76.4%
CC(C)(C)[Si](C)(C)c1c2c(nc3ccc(OCc4ccccc4)cc13)-c1cccc(=O)n1C2 -60.6%
COC(=O)[C@@]1(Cc2ccc(OC)cc2)[C@@H]2C(=CC(=O)[C@H]2CC(=O)C(=O)N2CCCC2)CN1C(=O)c1ccccc1 -54.7%
CCC/C=C(\CCC)C(NC(=O)c1ccc(-c2ccccc2)cc1)c1ccc(C(=O)OC)cc1 (stereo not given) -35%
c1ccc(-c2c3ccccc3nc3[nH]c4ccccc4c23)cc1 -34.6%
COC(=O)[C@@]1(Cc2ccccc2)[C@H]2c3cc(C(=O)N(C)C)n(Cc4ccsc4Br)c3C[C@H]2CN1C(=O)c1ccccc1 -97.8%
COC(=O)[C@@]1(Cc2ccccc2)[C@H]2c3cc(C(=O)N4CCCC4)n(Cc4c(CO)[nH]cc(C)c4=O)c3C[C@H]2CN1C(=O)c1ccccc1 -91%
CCCC[C@@H]1C[C@H]1C(NC(=O)c1ccccc1)c1ccc(Cl)cc1 (stereo not given in full) -63.5%
COC(=O)c1ccc(C23CC2(C(NP(=O)(c2ccccc2)c2ccccc2)c2ccccc2)C3)cc1 (stereo not given) -85.6%
C[C@@]1(C(NC(=O)Cc2ccccc2)c2ccc(-c3ccccc3)cc2)C[C@H]1C1CCCCC1 (stereo not given in full) -39.4%
C#CCOC(=O)NC(/C=C/CCCC)c1ccccc1 (stereo not given) -102%
CCCC[C@@H]1C[C@H]1C(NC(=O)c1ccc(C(F)(F)F)cc1)c1ccc(C(=O)OC)cc1 (stereo not given in full) -102%
O=C(NCc1nc2ccccc2[nH]1)[C@H]1C[C@@H]1[C@H](NP(=O)(c1ccccc1)c1ccccc1)c1ccccc1 -56.2%
COC(=O)[C@@]1(Cc2ccc(F)cc2)[C@H]2c3cc(C(=O)N4CCCC4)n(CCc4ccc(OC)c(Br)c4)c3C[C@H]2CN1C(=O)c1ccccc1 -107%
CC(C)c1cccc2cc3c(nc12)-c1cccc(=O)n1C3 -81.8%
COC(=O)[C@@]1(Cc2ccc(F)cc2)[C@H]2c3cc(C(=O)N4CCCC4)n(Cc4ccc(C)c(F)c4F)c3C[C@H]2CN1C(=O)c1ccccc1 -86.5%
Cc1cc(CNC(=O)[C@H]2C[C@@H]2[C@H](NP(=O)(c2ccccc2)c2ccccc2)c2ccccc2)nn1C -110%
COC(=O)c1ccc(C(NC(=O)c2ccco2)[C@]2(C)C[C@H]2C2CCCCC2)cc1 (stereo not given in full) -71.6%
CCCC[C@@H]1C[C@H]1C(NC(=O)c1cccs1)c1ccccc1C(F)(F)F (stereo not given in full) -75.9%
COc1ccc2nc3c(c([Si](C)(C)C(C)(C)C)c2c1)Cn1c-3cccc1=O -67.1%
CC(C)c1cccc2nc3c(c([Si](C)(C)C(C)(C)C)c12)Cn1c-3cccc1=O -69.5%
CCCC[C@@H]1C[C@H]1C(NC(=O)c1ccco1)c1ccc(-c2ccccc2)cc1 (stereo not given in full) -64.1%
COC(=O)[C@@]1(Cc2ccc(F)cc2)[C@H]2c3cc(C(=O)N4CCCC4)n(Cc4c(CO)[nH]cc(C)c4=O)c3C[C@H]2CN1C(=O)c1ccccc1 -79.6%
CCC/C=C(\CCC)C(NC(=O)c1ccccc1)c1ccccc1 (stereo not given) -69%
CCCC[C@@H]1C[C@H]1C(NC(=O)c1ccccc1)c1ccc(-c2ccccc2)cc1 (stereo not given in full) -49.1%
CC[C@@]1(O)C(=O)COc2c1cc1n(c2=O)Cc2c-1nc1cccc(C(C)C)c1c2[Si](C)(C)C -40.5%
CCCCc1c2ccccc2nc2[nH]c3ccccc3c12 -65.4%
COC(=O)[C@@]1(Cc2ccc(F)cc2)[C@H]2c3cc(C(=O)N(C)C)n(Cc4c(CO)[nH]cc(C)c4=O)c3C[C@H]2CN1C(=O)c1ccccc1 -69%
CCCC[C@H]1C[C@@H]1[C@@H]1N(P(=O)(c2ccccc2)c2ccccc2)[C@](CO)(c2ccccc2)CC12CC2 -98.5%
CC[C@H]1C2=C3C(CC[C@H]4C(OCc5ccc(F)cc5C(F)(F)F)OC[C@](C)([C@@H]34)N(C(=O)OC(C)(C)C)C2)C(COC(C)=O)C1COC(C)=O (stereo not given in full) -45.4%
COC(=O)[C@@]1(Cc2ccc(F)cc2)[C@H]2c3cc(C(=O)N(C)C)n(Cc4ccc(C)c(F)c4F)c3C[C@H]2CN1C(=O)c1ccccc1 -76.8%
CCc1cccc2nc3c(c([Si](C)(C)C)c12)Cn1c-3cccc1=O -74.5%
C[C@@H](C(=O)Nc1ccc2ccccc2c1)[C@H]1C[C@]1(C)[C@H](NC(=O)OCc1ccccc1)c1ccccc1 -105%
C=C1C(=O)C=C2CN(C(=O)c3ccccc3)[C@@](Cc3ccc(F)cc3)(C(=O)OC)[C@@H]12 -66.5%
